# Reference: PubChem BioAssay (NCI)
# Compounds without any hit were thinned out: in the full panel of roughly 83,000, 20% have a hit.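 The test compound was applied at a single concentration to cells in 96-well plates for 48 hours, and percent growth was recorded.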 Unmarked numbers belong to inactive results. The source made the active and inactive calls. Rule for the calls: active = growth percent below 10; inactive = the rest.
# What was measured:
# Test in all cases: NCI-60 one-dose screen, 48 h (100 = growth as untreated, 0 = no growth, -100 = all killed)
# OVCAR-8 ovarian = details: 10 µM unless noted
# OVCAR-5 ovarian = details: 10 µM unless noted
# OVCAR-4 ovarian = details: 10 µM unless noted
# SK-OV-3 ovarian = details: 10 µM unless noted
# IGROV1 ovarian = details: 10 µM unless noted
# OVCAR-3 ovarian = details: 10 µM unless noted
# HS 578T breast = details: 10 µM unless noted
# NCI/ADR-RES ovarian = details: 10 µM unless noted
# BT-549 breast = details: 10 µM unless noted
# MDA-MB-435 melanoma = details: 10 µM unless noted
# SW-620 colon = details: 10 µM unless noted
# MCF7 breast = details: 10 µM
# HCT-116 colon = details: 10 µM unless noted
# HCC-2998 colon = details: 10 µM unless noted
# KM12 colon = details: 10 µM unless noted
# T-47D breast = details: 10 µM unless noted
# RPMI-8226 leukemia = details: 10 µM unless noted
Structure (SMILES),growth (OVCAR-8 ovarian),growth (OVCAR-5 ovarian) [%],growth (OVCAR-4 ovarian),growth (SK-OV-3 ovarian) [%],growth (IGROV1 ovarian),growth (OVCAR-3 ovarian),growth (HS 578T breast) [%],growth (NCI/ADR-RES ovarian),growth (BT-549 breast),growth (MDA-MB-435 melanoma),growth (SW-620 colon),growth (MCF7 breast),growth (HCT-116 colon),growth (HCC-2998 colon) [%],growth (KM12 colon),growth (T-47D breast),growth (RPMI-8226 leukemia) [%]
CCOC(=O)c1sc(-c2ccc(OS(=O)(=O)C[C@]34CCC(CC3=O)C4(C)C)c(C=O)c2)nc1C,11.6%,46.9,18.6%,46,-21.8% (active),-5% (active),31.6,11%,-13.5% (active),7.61% (active),10.5%,2% (active),5.89% (active),66.4,7.78% (active),,
Clc1ccc(-c2nnc(COc3ccc(C4=NNC(c5ccco5)C4)cc3)o2)cc1 (stereo unspecified),96.6%,95,77%,98.2,85.4%,91.3%,95.7,72.6%,81.6%,93.1%,94.5%,17.3%,86.1%,82.3,,25.7%,
CCOC(=O)c1sc(-c2ccc(OS(=O)(=O)c3ccc(Br)s3)c(C=O)c2)nc1C,3.64% (active),61.2,7.2% (active),97.2,3.38% (active),-1.81% (active),27.6,-8.08% (active),9.16% (active),-12.1% (active),7.65% (active),0.976% (active),,82.5,6.21% (active),30.8%,
COc1ccc(-c2nnc(COc3ccc(C(=O)/C=C/c4ccco4)cc3)o2)cc1,73.9%,97.7,67.9%,92.8,87.6%,64.1%,92.6,89.2%,79.2%,10.9%,31%,19.6%,,98.2,,80.6%,
CCOC(=O)C(CC(=O)O)=C(C(=O)OCC)C(=O)OCC,99.9%,109,90.2%,110,111%,111%,107,112%,122%,103%,105%,92%,99.8%,104,103%,100%,
COC(=O)[C@@H]1CCCN1C(=O)[C@H]1CCCN1C(=O)[C@@H](Cc1c[nH]c2ccccc12)NC(=S)Nc1cc(C(F)(F)F)cc(C(F)(F)F)c1,61.3%,60.1,47.2%,69.6,29.2%,47%,11.6,67.1%,78.9%,31.9%,63.1%,25.3%,,20.8,40.1%,37.3%,
COC(=O)[C@H]1CCCN1C(=O)[C@H]1CCCN1C(=O)[C@H](Cc1c[nH]c2ccccc12)NC(=S)Nc1cc(C(F)(F)F)cc(C(F)(F)F)c1,68.5%,71.1,62%,85.2,44.6%,63.7%,44.8,93.2%,97.4%,45.4%,70.4%,32.5%,41%,16.1,36.4%,56.5%,
CC[C@@H](C)[C@H](NC(=O)Cn1cc(CNC(=O)[C@@H](NC(=O)OCc2ccccc2)C(C)C)nn1)C(=O)O,96.2%,,111%,109,113%,119%,104,,107%,102%,105%,100%,107%,101,109%,116%,106
CCCSC1=NC2C(N(CC)C(=O)N2CC)N1/N=C/C=C/c1ccccc1[N+](=O)[O-] (stereo unspecified),33.7%,48,39.9%,,29.9%,-15.8% (active),18.5,13.4%,30.7%,-30.1% (active),37.3%,21.8%,7.28% (active),15,14.9%,64.1%,
COc1ccc(C(=O)Nc2ccc3nc(N4CCCCC4)cc(C)c3c2)cc1OC,94.1%,89.1,,114,,59.1%,77.9,,90.6%,88.2%,23.7%,80.2%,64.2%,66.5,,94.8%,61.8
NC(=O)CSc1nc(-c2ccc(F)cc2)cc(-c2ccco2)n1,98.1%,,100%,102,94%,111%,115,105%,99.5%,104%,116%,83.2%,98%,109,106%,64.1%,98.5
CN1C(=O)N(C)C2C1NN=c1s/c(=C\c3ccc([N+](=O)[O-])cc3)c(=O)n12 (stereo unspecified),81.1%,86.1,82.2%,,57.4%,22.7%,67.5,61.5%,60.5%,6.25% (active),37.8%,26%,,84.9,35.5%,66.5%,
COc1ccc2[nH]c(O)c(N=NC(=O)c3oc4ccccc4c3C)c2c1,37.8%,41.7,-52.8% (active),,6.33% (active),-65.5% (active),25.5,30.5%,70.1%,28.9%,35.1%,22.9%,-28.6% (active),45.5,43.8%,-39.2% (active),
COc1ccc(CSc2nnc(SCC(=O)Nc3ccc(Cl)cc3)s2)cc1,84.4%,90.6,84.7%,103,63.6%,91.2%,75.6,,69%,67.2%,52%,63.8%,70.8%,72.6,44.8%,67.2%,
Cc1ccc2nc(NC(=O)CSC(=S)N3CCN(c4ccccc4)CC3)sc2c1,,95.6,92.7%,111,-4.12% (active),104%,104,,102%,111%,109%,95%,95%,,95.1%,85.7%,79.3
O=C1N=c2ccccc2=C1c1sc(=Nc2ccccc2)n(Nc2ccccc2)c1O,105%,101,43.5%,,96.2%,110%,102,108%,106%,-23% (active),108%,103%,104%,116,103%,97.6%,
CC[C@H](C)[C@@H](C(=O)OC)n1cc(CNC(=O)[C@@H](Cc2ccccc2)NC(=O)OCc2ccccc2)nn1,91.3%,,105%,109,92.2%,115%,101,94.4%,106%,99.9%,102%,97%,102%,104,103%,107%,90.1
O=CCCCC(O)C=O (stereo unspecified),106%,106,103%,104,108%,109%,98.1,99.2%,112%,105%,96.9%,98.9%,109%,105,103%,95.9%,
CN1C(=O)N(C)C2C1NN=c1s/c(=C\c3ccc(Cl)cc3Cl)c(=O)n12 (stereo unspecified),27.2%,32.5,36.9%,,16.4%,3.93% (active),23,14.9%,17.4%,-17% (active),27.8%,17.7%,8.45% (active),21.7,6.57% (active),72.1%,
CN1C(=O)N(C)C2(c3ccccc3)n3c(s/c(=C\c4ccccc4)c3=O)=NNC12c1ccccc1 (stereo unspecified),96.8%,99.9,100%,,97.9%,103%,102,,105%,98.1%,88.6%,85.6%,88.3%,110,88.2%,81.9%,
CCOC(=O)c1sc(-c2ccc(OS(=O)(=O)c3cccs3)c(C=O)c2)nc1C,-5.05% (active),33.1,4.5% (active),123,-36.2% (active),-9.03% (active),11.2,-2.63% (active),-7.24% (active),-15.1% (active),8.51% (active),-21.7% (active),2.95% (active),46.4,0.602% (active),19.1%,
O=C(CSc1ncccc1C(=O)O)Nc1ccc(Oc2ccccc2)cc1,103%,108,89.4%,100,104%,109%,92,100%,97.8%,105%,91.9%,91.5%,96.9%,102,110%,103%,
CC(C)[C@H](NC(=O)Cn1cc(C(=O)O)nn1)C(=O)O,98.1%,,104%,106,111%,108%,112,106%,104%,98.8%,108%,97.1%,102%,107,103%,106%,105
O=C(CN1C=NC2C(N3CCOCC3)=NC=NC21)c1ccc(Br)cc1 (stereo unspecified),100%,99,97%,,95.6%,108%,102,103%,103%,101%,100%,99.1%,,111,107%,101%,
N#C/C(=C1\SC(=O)CN1c1ccccc1)c1nc2ccccc2s1,94.9%,103,,99.1,,87%,94.3,,103%,102%,93.5%,73.8%,89%,97.3,98.4%,73.6%,83.7
O=C(NC1C(O)OC(CO)C(O)C1O)NS(=O)(=O)c1ccc(Cl)cc1 (stereo unspecified),102%,99.7,105%,105,107%,112%,98.7,105%,108%,100%,100%,98.2%,96.9%,115,104%,91.3%,
